KB-3-1 cytotox – qHTS assay for MDR1-selective chemotherapeutics: Primary screen using the parental adenocarcinoma cell KB-3-1 | KB-3-1 viability, CellTiter-Glo ATP luminescence, 72 h | Potency, µM (doses to about 46.1 µM), hits mostly cytotoxic | 400,000 tested, 1.4% active | AID 1347075, 2019; note: % is set by controls: 0 for no effect and ±100 for the full control effect; nearly all actives have a fitted effect of over 60% in size
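Using CellTiter-Glo luminescence, growth of non-resistant KB-3-1 adenocarcinoma cells is assessed 72 h after pin-tool compound addition at 37 °C. Normalized responses across the concentration series yield fitted curves.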
SW480 rereplic – A quantitative high throughput screen for small molecules that induce DNA re-replication in SW480 colon adenocarcinoma cells; SW480 DNA re-replication, Hoechst DNA content imaging, 48 h; AID 624297, 2012; Potency, µM (series often up to 46.1 µM), for the others: at the highest dose re-replication activation, hits mostly activators; 340,000 tested, 1.8% active; note: % of control where 0% means no effect; nearly all actives have a fitted effect of over 55% in size
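Image-based read-out: total Hoechst fluorescence of nuclei (405 nm excitation, 500-530 nm emission), with hits raising the fraction of high-intensity nuclei. SW480 colon cells incubated 48 hr with compounds at 37 C.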
ELG1 DNA repair – qHTS screen for small molecules that inhibit ELG1-dependent DNA repair in human embryonic kidney (HEK293T) cells expressing luciferase-tagged ELG1 | HEK293T ELG1-luciferase reporter, luminescence, 16 h; DNA damage induced by 5-fluorouridine | Potency, µM (titrated, usually from 46.1 µM), for inactives: at the top dose activity change, negative = inhibition, most hits filed as inhibitors | 330,000 tested, 2.3% active | AID 504467, 2011; note: % is set by controls: 0 for no effect and ±100 for the full control effect; nearly all actives have a fitted effect of over 55% in size
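Step one: seed 2,000 cells per well. Step two: pin-transfer compound or DMSO alongside 5-fluorouridine. Step three: incubate 16 hr, 37 °C, 5% CO2. Step four: add ONE-Glo, wait 30 min, read luminescence.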
MCF10A rerep – A quantitative high throughput screen for small molecules that induce DNA re-replication in MCF 10a normal breast cells; MCF 10A DNA re-replication, Hoechst nuclear intensity, 48 h; Potency, µM (titrated, usually from 46.1 µM), for the others: at the top dose activity, positive = re-replication, usual class: activators; 350,000 tested, 2.9% active; AID 624296, 2012; note: % of control where 0% means no effect; nearly all actives have a fitted effect of over 50% in size
KB-V1 MDR tox – qHTS assay for MDR1-selective chemotherapeutics: Primary screen using the drug-selected MDR subline cells KB-V1; KB-V1 MDR cells viability, CellTiter-Glo, 72 h; 400,000 tested, 3.4% active; Potency, µM (top dose mostly 46.1 µM), usual class: cytotoxic; note: % is set by controls: 0 for no effect and ±100 for the full control effect; nearly all actives have a fitted effect of over 60% in size
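Cells of the MDR subline KB-V1 are plated, dosed with compound at multiple concentrations, and incubated 72 h at 37 degrees C; CellTiter-Glo is then added and luminescence read after 10 min.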
* = called active by the depositor; i = inactive; ? = inconclusive; / = not tested or not shown. The list is not random: actives were taken first. Their share in the collection is about 8.1%. Calls come from the whole dose curve; as a rule, active = well fitted curve in the direction sought with a large enough effect; inconclusive = small, poorly fitted or top-dose-only effect, or another doubt; inactive = no such curve, though single readings can be large; an effect the other way counts as inactive or inconclusive. Potency is the fitted concentration of half-maximal effect.

SMILES | KB-3-1 cytotox | SW480 rereplic | ELG1 DNA repair | MCF10A rerep | KB-V1 MDR tox
Cn1c(NCc2ccccc2)nc2cc(-c3ccccc3)sc2c1=O | i | / | / | / | i
C/C(=N\NC(=O)Cn1nc(C)c([N+](=O)[O-])c1C)c1ccc(O)cc1 | i | -2.9% | -3.3% | 0.7% | i
COc1ccccc1NC(=O)Nc1cccc(C)n1 | 20.6µM* | -0.2% | -2.5% | 5.8% | ?
CCCc1nc2ccccc2c(C(=O)OCC(=O)NCc2ccc3c(c2)OCO3)c1CC | ? | 9.5% | ? | 18.4µM* | i
COc1ccc(-n2nc(C(=O)Nc3cccc(Cl)c3)c3c4ccccc4n(C)c3c2=O)cc1Cl | i | / | / | / | i
Cc1ccc(N(Cc2ccccc2)C(=O)c2cc(S(=O)(=O)N3CCOCC3)ccc2Cl)cc1 | ? | -19.2% | -7.9% | ? | ?
CCCC(=O)Nc1nc(-c2ccc(Cl)s2)cs1 | i | 27.8% | 0.2% | ? | i
O=C(/C=C/c1ccc(OCCCF)cc1)Nc1ccnc(-c2cccnc2)n1 | i | ? | 7.3µM* | 0.1% | ?
Clc1ccc2nc(COc3ccccc3)[nH]c2c1 | ? | 7.31µM* | ? | 3.26µM* | i
O=C(COC(=O)c1cc(S(=O)(=O)N2CCCCC2)ccc1N1CCOCC1)c1ccc(F)cc1 | i | -92.8% | 10.3µM* | 0.6% | i
O=c1[nH]cnc2nc[nH]c12 | / | -0.5% | / | 0.5% | /
O=C(NCCCCCCCN1CCCCCCC1)C(C1CCCCC1)C1CCCCC1 | ? | ? | / | 2.0% | 3.26µM*
COC(=O)[C@@]1(Cc2ccc(F)cc2)[C@H]2c3cc(C(=O)N4CCCC4)n(CCc4ccc(OC)c(Br)c4)c3C[C@H]2CN1C(=O)c1ccccc1 | 25.9µM* | / | / | / | ?
COc1ccc(N/C=C(\C=C\C#N)S(=O)(=O)c2ccccc2)cc1 | i | ? | 3.2% | 3.66µM* | i
CCN(CC)c1ccc(C(=C2C=CC(=[N+](CC)CC)C=C2)c2ccc(S(=O)(=O)O)cc2S(=O)(=O)[O-])cc1 | 11.6µM* | -4.3% | / | -3.6% | ?
Cc1nnc(-c2cccc(Br)c2)c2cn(-c3cccc(Br)c3)nc12 | ? | -4.7% | ? | ? | 9.2µM*
O=C(OCCN1C(=O)c2cccc3c(N4CCOCC4)ccc(c23)C1=O)c1cccc(Cl)c1 | 13µM* | ? | ? | 1.5% | ?
CCC(=O)/C=C1/Sc2ccccc2N1CC | i | 3.2% | -1.8% | ? | i
CCOc1ccc(S(=O)(=O)N(CC)CC)cc1NC(=O)CSCc1c(C)noc1C | i | 4.2% | -18.8% | -1.4% | 7.31µM*
Cc1ccccc1NC(=O)c1sc2nc[nH]c(=O)c2c1C | i | -1.1% | -6.1% | -10.1% | i
CCCCn1c(N)c(N(CC)C(=O)C2COc3ccccc3O2)c(=O)[nH]c1=O (stereo not drawn) | i | -2.6% | ? | 1.2% | i
CCN1CCc2nc3sc(C(=O)Nc4cccc(Cl)c4C)c(N)c3cc2C1 | 16.4µM* | / | / | / | 6.51µM*
COc1ccc(C2C3=C(CC(C)(C)CC3=O)Oc3ncn(Cc4ccccc4)c(=N)c32)cc1 (stereo not drawn) | i | ? | ? | 16.4µM* | 3.26µM*
O=C(Nc1ccccc1)Nc1nc(-c2ccc(F)cc2)cs1 | i | 2.1% | 17.0% | 5.4% | i
N#C/C(=C\Nc1ccc2cn[nH]c2c1)c1nc(-c2ccccc2)cs1 | i | 2.6% | 14.9% | 16.4µM* | i
SMILES | KB-3-1 cytotox | SW480 rereplic | ELG1 DNA repair | MCF10A rerep | KB-V1 MDR tox
CCOC(=O)[C@]12CCCC=C1N(CCC1=CCCCC1)C(=O)[C@H](CC(=O)N1CCC(c3ccccc3)CC1)C2 | i | / | / | / | ?
C#CCOCCOCCOCCNc1nc(N2CCN(C(=O)C([C@@H](C)O)n3cc([C@@H](N)CCCCN)nn3)CC2)nc(N2CCN(C(=O)[C@H](CO)n3cc([C@@H](N)C(C)C)nn3)CC2)n1 (stereo partly drawn) | i | -2.6% | 24.6% | 11.4% | i
CC(=O)Nc1c(Cl)cc2c(c1Cl)Cc1cc(N)ccc1-2 | i | -6.4% | / | 22.4% | ?
O=C(COC(=O)c1ccccc1O)Nc1ccc(OC(F)F)cc1 | i | -4.6% | ? | -1.9% | i
CCOC(=O)c1ccccc1N=Cc1c(O)c2ccccc2oc1=O | i | -0.4% | 0.6% | 16.6% | i
Cc1ccc(-n2cc(CN3CCNC(=O)CC3)c(-c3ccc(F)cc3)n2)cc1 | i | -17.1% | -12.8% | -9.3% | i
C[C@@H]1[C@H](c2ccccc2)OCCS(=O)(=O)N1Cc1ccccc1 | i | / | / | / | i
Cc1cc2ncn(CCOc3ccccc3)c2cc1C | i | -59.7% | ? | 19.5% | 23.1µM*
O=S(=O)(c1ccc(Cl)s1)N1CCN(c2ncccn2)CC1 | i | 7.0% | -14.0% | 18.4µM* | i
Cc1c(C(=O)N/N=C/c2ccc(N(C)C)cc2)[nH]c2ccc(Cl)cc12 | 5.8µM* | ? | 4.5% | 15.3% | 5.8µM*
CN1C(=O)/C(=C\c2ccccc2F)Sc2ccc(C(=O)NC3CCN(Cc4ccccc4)CC3)cc21 | ? | 20.6µM* | ? | ? | i
O=C(Nc1ncc(Cc2ccc(Cl)cc2Cl)s1)c1ccc([N+](=O)[O-])cc1 | 5.8µM* | -119.4% | -21.2% | 2.4% | ?
Cc1cc(NC(=O)Nc2ccccc2F)ccc1Br | ? | ? | ? | 18.4µM* | ?
C=CCc1cc(/C=N/NC(=O)CSc2nnc(CCCc3ccc(OC)cc3)o2)cc(OC)c1O | i | 7.8% | -16.8% | 11.0% | i
Cc1cccc(CS(=O)(=O)c2ncc(Cl)c(C(=O)NCc3ccccc3)n2)c1 | i | ? | ? | 13µM* | i
Cc1ccc(-c2nnc(OCc3cccnc3)c3ccccc23)cc1 | i | -5.0% | ? | -3.9% | 16.4µM*
Cc1ccc(C)c(CN2CCC(CNC(=O)Nc3ccc(C)c(C)c3)CC2)c1 | ? | ? | -11.7% | ? | 18.4µM*
O=C(Nc1ccccc1)c1cnc(-c2ccccc2)nc1-c1ccccc1 | i | 13µM* | ? | ? | 10.3µM*
